Structures can show the parent of a compound that is named as a salt.
What was measured:
Details in all cases: incubation time: 27 h, anaerobic, 37 °C;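 for the amine columns active = adjusted P below 0.05 in both replicates with a change the same way and a mean fold change under 0.8 or over 1.25; inactive = the rest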
[1] = tested on: Clostridium sporogenes DSM 1664; assay: growth (OD595) fold change vs plate DMSO controls (fold change (ratio)); higher = more growth
Method in brief: (§1)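 After 27 h at 37 °C under anaerobic conditions, 96-well cultures in mGAM were shaken and read at 595 nm. The readings were blank-subtracted, corrected for compound background using 20 µM compound solutions in water, and converted to OD with a calibration factor of 5. Growth is defined as the fold change over the median of DMSO controls on each plate. Fold changes above 1.5 were set to NA, and each value is the mean of 2 biological replicates.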

Escherichia coli IAI1 [2] = assay: as above
Method in brief: as §1

[3] = tested on: Klebsiella aerogenes DSM 30053; assay: as above
Method in brief: as §1

[4] = tested on: Ruminococcus gnavus DSM 108212; assay: as above
Method in brief: as §1

[5] = tested on: Klebsiella aerogenes DSM 30053; assay: fold change of Histamine concentration vs plate DMSO controls (fold change (ratio)); higher = more amine produced, active = hit call of the paper (significant change in both replicates, either direction)
Method in brief: (§2)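 Each value is the fold change relative to DMSO-only wells on the same plate. Four gut bacterial strains were grown anaerobically in mGAM at 37 °C for 27 h in 80 µL wells, starting at OD 0.1 before a 1:1 dilution, with compounds at 20 µM final (sweeteners 50 µM). Whole cultures were extracted with cold acetonitrile/methanol containing 0.1% formic acid, centrifuged, and amines were quantified by LC–triple-quadrupole MS (dynamic MRM) against external calibration curves with within-batch drift correction. Values are means of 2 biological replicates.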

[6] = tested on: Clostridium sporogenes DSM 1664; assay: fold change of Tryptamine concentration vs plate DMSO controls (fold change (ratio)); higher = more amine produced, active = hit call of the paper (significant change in both replicates, either direction)
Method in brief: as §2

[7] = tested on: Ruminococcus gnavus DSM 108212; assay: as above
Method in brief: as §2

Escherichia coli IAI1 [8] = assay: fold change of Putrescine concentration vs plate DMSO controls (fold change (ratio)); higher = more amine produced, active = hit call of the paper (significant change in both replicates, either direction)
Method in brief: as §2

[9] = tested on: Klebsiella aerogenes DSM 30053; assay: as above
Method in brief: as §2

Escherichia coli IAI1 [10] = assay: fold change of Cadaverine concentration vs plate DMSO controls (fold change (ratio)); higher = more amine produced, active = hit call of the paper (significant change in both replicates, either direction)
Method in brief: as §2

[11] = tested on: Klebsiella aerogenes DSM 30053; assay: as above
Method in brief: as §2

[12] = tested on: Ruminococcus gnavus DSM 108212; assay: fold change of 2-Phenylethylamine concentration vs plate DMSO controls (fold change (ratio)); higher = more amine produced, active = hit call of the paper (significant change in both replicates, either direction)
Method in brief: as §2

| Compound | growth [1] | growth (Escherichia coli IAI1 [2]) | growth [3] | growth [4] | fold change of Histamine concentration [5] | fold change of Tryptamine concentration [6] | fold change of Tryptamine concentration [7] | fold change of Putrescine concentration (Escherichia coli IAI1 [8]) | fold change of Putrescine concentration [9] | fold change of Cadaverine concentration (Escherichia coli IAI1 [10]) | fold change of Cadaverine concentration [11] | fold change of 2-Phenylethylamine concentration [12] |
| --- | --- | --- | --- | --- | --- | --- | --- | --- | --- | --- | --- | --- |
| CN(CCCCCCCCCCN(C)C(=O)Oc1cccc([N+](C)(C)C)c1)C(=O)Oc1cccc([N+](C)(C)C)c1 [Demecarium bromide] (20 µM) | 0.744 | 0.974 | 1.04 | 0.614 | 0.986 (inactive) | 0.871 (inactive) | 1.06 (inactive) | 0.987 (inactive) | 1.01 (inactive) | 1.03 (inactive) | 1.01 (inactive) | 1.06 (inactive) |
| CC(C)(C)NCC(O)COc1cccc2c1CC(O)C(O)C2 (stereo not given) [Nadolol] (20 µM) | 1.08 | 0.986 | 1.03 | 0.969 | 0.981 (inactive) | 1.08 (inactive) | 1.02 (inactive) | 1.06 (inactive) | 0.988 (inactive) | 1 (inactive) | 1 (inactive) | 0.971 (inactive) |
| O=C(O)CN(CCN(CC(=O)O)CC(=O)O)CCN(CC(=O)O)CC(=O)O [Pentetic acid] (20 µM) | 1.27 | 1.04 | 1.04 | 1.05 | 1.08 (inactive) | 1.02 (inactive) | 1.01 (inactive) | 0.998 (inactive) | 1.02 (inactive) | 0.992 (inactive) | 0.989 (inactive) | 0.997 (inactive) |
| CC(COc1ccccc1)NC(C)C(O)c1ccc(O)cc1 (stereo not given) [Isoxsuprine hydrochloride] (20 µM) | 1.07 | 1 | 1 | 1.01 | 0.819 (inactive) | 1.05 (inactive) | 0.977 (inactive) | 1.05 (inactive) | 1 (inactive) | 0.927 (inactive) | 1.03 (inactive) | 0.966 (inactive) |
| CCCCCN(CCCCC)C(=O)C(CCC(=O)O)NC(=O)c1ccc(Cl)c(Cl)c1 (stereo not given) [Lorglumide sodium salt] (20 µM) | 0.981 | 1.02 | 1.02 | 1.01 | 0.987 (inactive) | 0.763 (active) | 0.94 (inactive) | 1.07 (inactive) | 1.01 (inactive) | 1.03 (inactive) | 1.01 (inactive) | 0.919 (inactive) |
| CCCCC1=NC2(CCCC2)C(=O)N1Cc1ccc(-c2ccccc2-c2nnn[nH]2)cc1 [Irbesartan] (20 µM) | 1.11 | 1.03 | 1.01 | 1.21 | 1.05 (inactive) | 0.968 (inactive) | 0.947 (inactive) | 1.02 (inactive) | 1.01 (inactive) | 1.01 (inactive) | 0.995 (inactive) | 0.929 (inactive) |
| COCCCC/C(=N\OCCN)c1ccc(C(F)(F)F)cc1 [Fluvoxamine maleate] (20 µM) | 1.2 | 0.976 | 0.994 | 0.962 | 0.985 (inactive) | 1.03 (inactive) | 0.982 (inactive) | 1.02 (inactive) | 0.987 (inactive) | 0.985 (inactive) | 0.997 (inactive) | 1.02 (inactive) |
| CCN(CC)CCCC(C)Nc1c2ccc(Cl)cc2nc2ccc(OC)cc12 (stereo not given) [Quinacrine dihydrochloride hydrate] (20 µM) | 1.09 | 1.03 | 0.892 | 1.36 | 1.03 (inactive) | 1.1 (inactive) | 1.07 (inactive) | 1.03 (inactive) | 0.928 (inactive) | 0.982 (inactive) | 0.996 (inactive) | 1.08 (inactive) |
| CCCCNc1ccc(C(=O)OCCN(C)C)cc1 [Tetracaine hydrochloride] (20 µM) | 1.06 | 1.02 | 0.968 | 0.907 | 1.08 (inactive) | 1.04 (inactive) | 1.07 (inactive) | 0.956 (inactive) | 1.04 (inactive) | 0.983 (inactive) | 0.991 (inactive) | 1.05 (inactive) |
| CCCCCCCC/C=C\CCCCCCCC(N)=O [Oleamide] (20 µM) | 0.884 | 0.989 | 1.01 | 0.968 | 0.969 (inactive) | 1.01 (inactive) | 0.895 (inactive) | 1.02 (inactive) | 1.01 (inactive) | 1.06 (inactive) | 1 (inactive) | 0.862 (inactive) |
| N=C(N)NS(=O)(=O)c1ccc(N)cc1 [Sulfaguanidine] (20 µM) | 0.947 | 1.07 | 0.963 | 0.676 | 1.04 (inactive) | 1.27 (inactive) | 1.09 (inactive) | 1.2 (inactive) | 0.853 (inactive) | 1.04 (inactive) | 1.05 (inactive) | 1.09 (inactive) |
| CCCCOc1ccc(OCCCN2CCOCC2)cc1 [Pramoxine hydrochloride] (20 µM) | 1.11 | 0.971 | 1.17 | 0.899 | 0.904 (inactive) | 1.06 (inactive) | 1.01 (inactive) | 0.96 (inactive) | 0.976 (inactive) | 0.97 (inactive) | 1.02 (inactive) | 1.07 (inactive) |
| CCOCCn1c(N2CCCN(C)CC2)nc2ccccc21 [Emedastine difumarate] (20 µM) | 1.08 | 1.02 | 1.03 | 0.971 | 0.993 (inactive) | 0.994 (inactive) | 1.02 (inactive) | 0.991 (inactive) | 1.01 (inactive) | 1 (inactive) | 0.999 (inactive) | 1.05 (inactive) |
| CN(C)c1ccc2nc3ccc(=[N+](C)C)cc-3sc2c1 [Methylene blue] (20 µM) | 0.774 | 0.466 | 0.42 | 0.00745 | 0.942 (inactive) | 0.998 (inactive) | 1.02 (inactive) | 0.965 (inactive) | 0.928 (inactive) | 0.941 (inactive) | 0.989 (inactive) | 1.09 (inactive) |
| N[C@@H]1CONC1=O [D-cycloserine] (20 µM) | 0.977 | 0.973 | 1.09 | 0.926 | 0.897 (inactive) | 0.958 (inactive) | 0.931 (inactive) | 1 (inactive) | 1.03 (inactive) | 1.02 (inactive) | 1.05 (inactive) | 0.868 (inactive) |
| CN(C)CCOC(c1ccccc1)c1ccccc1 [Diphenhydramine hydrochloride] (20 µM) | 0.881 | 0.994 | 0.974 | 1.25 | 1 (inactive) | 1.05 (inactive) | 0.945 (inactive) | 0.962 (inactive) | 0.996 (inactive) | 0.98 (inactive) | 0.985 (inactive) | 0.914 (inactive) |
| CC(C)NCC(O)c1ccc(O)c(O)c1 (single isomer, unassigned; (+)) [(+) Isoproterenol-(+)-bitartrate salt] (20 µM) | 1.02 | 1.06 | 0.995 | 1.06 | 1.03 (inactive) | 1.01 (inactive) | 0.989 (inactive) | 0.979 (inactive) | 0.997 (inactive) | 0.976 (inactive) | 0.974 (inactive) | 0.984 (inactive) |
| C[N+](C)(C)CCCCCC[N+](C)(C)C [Hexamethonium dibromide dihydrate] (20 µM) | 0.959 | 0.998 | 1 | 0.892 | 1.02 (inactive) | 1.02 (inactive) | 1.03 (inactive) | 1.04 (inactive) | 0.982 (inactive) | 0.984 (inactive) | 1 (inactive) | 1.01 (inactive) |
| C[C@@H]1CCC[C@H](C)N1NC(=O)c1ccc(Cl)c(S(N)(=O)=O)c1 [Clopamide] (20 µM) | 1.09 | 0.983 | 0.983 | 1.04 | 1.07 (inactive) | 1.07 (inactive) | 1.02 (inactive) | 0.989 (inactive) | 1.03 (inactive) | 1 (inactive) | 1.01 (inactive) | 1.03 (inactive) |
| CC(C)(C)NCC(O)c1ccc(O)c(CO)c1 (stereo not given) [Salbutamol] (20 µM) | 1.05 | 0.99 | 1.03 | 0.843 | 1.08 (inactive) | 0.999 (inactive) | 1.03 (inactive) | 1.04 (inactive) | 1.02 (inactive) | 1 (inactive) | 0.998 (inactive) | 1.03 (inactive) |
| C=C1[C@H](CO)[C@@H](O)C[C@@H]1n1cnc2c(=O)[nH]c(N)nc21 [Entecavir] (20 µM) | 0.907 | 0.934 | 1.04 | 1.04 | 0.969 (inactive) | 0.982 (inactive) | 0.999 (inactive) | 0.972 (inactive) | 1 (inactive) | 1.04 (inactive) | 0.985 (inactive) | 0.98 (inactive) |
| CN(C)CCc1c[nH]c2ccc(C[C@H]3COC(=O)N3)cc12 [Zolmitriptan] (20 µM) | 1.04 | 1.06 | 1.01 | 0.975 | 1.01 (inactive) | 1.04 (inactive) | 1.04 (inactive) | 1.01 (inactive) | 1.01 (inactive) | 1.01 (inactive) | 0.993 (inactive) | 1.06 (inactive) |
| O=S(=O)(c1cccc2cnccc12)N1CCCNCC1 [Fasudil Hydrochloride] (20 µM) | 1.22 | 0.981 | 0.977 | 0.969 | 1.05 (inactive) | 0.964 (inactive) | 1.01 (inactive) | 1.01 (inactive) | 1.03 (inactive) | 1.03 (inactive) | 1.01 (inactive) | 0.942 (inactive) |
| CN(C)CCCC1(c2ccc(F)cc2)OCc2cc(C#N)ccc21 (stereo not given) [Citalopram hydrobromide] (20 µM) | 0.923 | 0.992 | 0.994 | 1.08 | 0.919 (inactive) | 0.955 (inactive) | 0.845 (inactive) | 0.927 (inactive) | 1 (inactive) | 0.991 (inactive) | 1.01 (inactive) | 0.788 (inactive) |
| O=C(CCCN1CCC(O)(c2ccc(Br)cc2)CC1)c1ccc(F)cc1 [Bromperidol] (20 µM) | 0.952 | 0.965 | 0.953 | 0.813 | 1.02 (inactive) | 1.02 (inactive) | 0.916 (inactive) | 0.99 (inactive) | 1 (inactive) | 0.913 (inactive) | 0.998 (inactive) | 0.949 (inactive) |

Source: the supplement of paper PMC12494721
